From PubChem BioAssay AID1159580 (chemical genetic matrix, 2015)
Out of some 5,500 compounds screened, about 2,000 (36%) were called active. Inconclusive results (about 18%) are left out. Cut-off read from the data, not from the text of the source: active = normalized growth mostly below about 0.91 (no sharp cut-off); inconclusive = no clear call, values can overlap the other calls; inactive = mostly above about 0.92. This is one part of the list.

Assay: chemical genetic growth profiling, strain panel (AID 1159580);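 note: tested at 20 µM; growth read once vehicle control cultures reached saturation at 30 °C; 1 = growth at the plate median or of vehicle wells; lower values mean less growth of the strain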
Conditions: growth OD

Measured: normalized growth

COc1ccc(C(=O)c2ccc(O)cc2)c(O)c1O
inactive: S. cerevisiae deletion strains, locus YAL013W, strain DEP1, stronger effect = lower value 1.04 | S. cerevisiae deletion strains, locus YAL021C, strain ccr4, stronger effect = lower value 0.963 | S. cerevisiae deletion strains, locus YAL026C, strain drs2, stronger effect = lower value 0.961 | S. cerevisiae deletion strains, locus YAL030W, strain snc1, stronger effect = lower value 0.967 | S. cerevisiae deletion strains, locus YBL061C, strain skt5, stronger effect = lower value 0.97 | S. cerevisiae deletion strains, locus YBR009C, strain hhf1, stronger effect = lower value 0.951 | S. cerevisiae deletion strains, locus YBR021W, strain FUR4, stronger effect = lower value 1.02 | S. cerevisiae deletion strains, locus YBR023C, strain chs3, stronger effect = lower value 0.968 | S. cerevisiae deletion strains, locus YBR171W, strain sec66, stronger effect = lower value 0.965 | S. cerevisiae deletion strains, locus YBR229C, strain ROT2, stronger effect = lower value 1.02 | S. cerevisiae deletion strains, locus YBR231C, strain swc5, stronger effect = lower value 0.96 | S. cerevisiae deletion strains, locus YBR279W, strain paf1, stronger effect = lower value 0.974 | S. cerevisiae deletion strains, locus YCL011C, strain gbp2, stronger effect = lower value 0.961 | S. cerevisiae deletion strains, locus YCL016C, strain dcc1, stronger effect = lower value 0.974 | S. cerevisiae deletion strains, locus YCL029C, strain bik1, stronger effect = lower value 0.993 | S. cerevisiae deletion strains, locus YCL061C, strain MRC1, stronger effect = lower value 0.984 | S. cerevisiae deletion strains, locus YCL069W, strain vba3, stronger effect = lower value 0.98 | S. cerevisiae deletion strains, locus YCR088W, strain abp1, stronger effect = lower value 0.973 | S. cerevisiae deletion strains, locus YDL005C, strain med2, stronger effect = lower value 0.968 | S. cerevisiae deletion strains, locus YDL035C, strain GPR1, stronger effect = lower value 1.04 | S. cerevisiae deletion strains, locus YDL040C, strain nat1, stronger effect = lower value 0.972 | S. cerevisiae deletion strains, locus YDL074C, strain BRE1, stronger effect = lower value 1.01 | S. cerevisiae deletion strains, locus YDL101C, strain DUN1, stronger effect = lower value 1.02 | S. cerevisiae deletion strains, locus YDL134C, strain PPH21, stronger effect = lower value 1.01 | S. cerevisiae deletion strains, locus YDL185W, strain tfp1, stronger effect = lower value 0.995 | S. cerevisiae deletion strains, locus YDL192W, strain arf1, stronger effect = lower value 0.997 | S. cerevisiae deletion strains, locus YDR001C, strain nth1, stronger effect = lower value 0.973 | S. cerevisiae deletion strains, locus YDR069C, strain doa4, stronger effect = lower value 0.928 | S. cerevisiae deletion strains, locus YDR101C, strain arx1, stronger effect = lower value 1 | S. cerevisiae deletion strains, locus YDR137W, strain rgp1, stronger effect = lower value 0.975 | S. cerevisiae deletion strains, locus YDR159W, strain sac3, stronger effect = lower value 0.959 | S. cerevisiae deletion strains, locus YDR162C, strain NBP2, stronger effect = lower value 1.04 | S. cerevisiae deletion strains, locus YDR195W, strain ref2 0.969 | S. cerevisiae deletion strains, locus YDR297W, strain sur2, stronger effect = lower value 0.969 | S. cerevisiae deletion strains, locus YDR318W, strain mcm21, stronger effect = lower value 0.997 | S. cerevisiae deletion strains, locus YDR334W, strain swr1, stronger effect = lower value 0.952 | S. cerevisiae deletion strains, locus YDR335W, strain msn5, stronger effect = lower value 0.983 | S. cerevisiae deletion strains, locus YDR388W, stronger effect = lower value 0.985 | S. cerevisiae deletion strains, locus YDR392W, strain spt3, stronger effect = lower value 0.852 | S. cerevisiae deletion strains, locus YDR502C, strain sam2, stronger effect = lower value 0.968 | S. cerevisiae deletion strains, locus YEL003W, strain gim4, stronger effect = lower value 0.962 | S. cerevisiae deletion strains, locus YEL037C, strain rad23, stronger effect = lower value 0.965 | S. cerevisiae deletion strains, locus YEL061C, strain CIN8 (second series), stronger effect = lower value 0.955 | S. cerevisiae deletion strains, locus YEL061C, strain CIN8, stronger effect = lower value 1.01 | S. cerevisiae deletion strains, locus YER015W, strain faa2, stronger effect = lower value 0.961 | S. cerevisiae deletion strains, locus YER016W, strain bim1, stronger effect = lower value 0.978 | S. cerevisiae deletion strains, locus YER110C, stronger effect = lower value 0.983 | S. cerevisiae deletion strains, locus YER111C, strain swi4, stronger effect = lower value 0.963 | S. cerevisiae deletion strains, locus YER155C, strain BEM2 (second series), stronger effect = lower value 0.911 | S. cerevisiae deletion strains, locus YER155C, strain BEM2, stronger effect = lower value 1.02 | S. cerevisiae deletion strains, locus YER167W, strain BCK2, stronger effect = lower value 1.02 | S. cerevisiae deletion strains, locus YFR010W, strain ubp6, stronger effect = lower value 0.942 | S. cerevisiae deletion strains, locus YGL078C, strain dbp3, stronger effect = lower value 0.961 | S. cerevisiae deletion strains, locus YGL086W, strain mad1, stronger effect = lower value 0.992 | S. cerevisiae deletion strains, locus YGL167C, strain pmr1, stronger effect = lower value 0.952 | S. cerevisiae deletion strains, locus YGL173C, strain kem1, stronger effect = lower value 0.969 | S. cerevisiae deletion strains, locus YGL227W, strain vid30, stronger effect = lower value 0.937 | S. cerevisiae deletion strains, locus YGL240W, strain doc1, stronger effect = lower value 0.94 | S. cerevisiae deletion strains, locus YGL248W, strain PDE1, stronger effect = lower value 0.986 | S. cerevisiae deletion strains, locus YGL253W, strain hxk2, stronger effect = lower value 0.984 | S. cerevisiae deletion strains, locus YGR135W, strain pre9, stronger effect = lower value 0.95 | S. cerevisiae deletion strains, locus YGR252W, strain gcn5, stronger effect = lower value 0.893 | S. cerevisiae deletion strains, locus YHR013C, strain ard1, stronger effect = lower value 0.916 | S. cerevisiae deletion strains, locus YHR027C, strain rpn1, stronger effect = lower value 0.988 | S. cerevisiae deletion strains, locus YHR079C, strain IRE1 (second series), stronger effect = lower value 0.985 | S. cerevisiae deletion strains, locus YHR094C, strain hxt1, stronger effect = lower value 0.978 | S. cerevisiae deletion strains, locus YHR129C, strain ARP1, stronger effect = lower value 1.01 | S. cerevisiae deletion strains, locus YHR142W, strain chs7, stronger effect = lower value 0.987 | S. cerevisiae deletion strains, locus YHR200W, strain rpn10, stronger effect = lower value 0.973 | S. cerevisiae deletion strains, locus YIL066C, strain RNR3, stronger effect = lower value 1.03 | S. cerevisiae deletion strains, locus YIL073C, strain SPO22, stronger effect = lower value 0.992 | S. cerevisiae deletion strains, locus YIL125W, strain kgd1, stronger effect = lower value 1 | S. cerevisiae deletion strains, locus YIR030C, strain dcg1, stronger effect = lower value 0.994 | S. cerevisiae deletion strains, locus YJL092W, strain hpr5, stronger effect = lower value 0.978 | S. cerevisiae deletion strains, locus YJL095W, strain BCK1 (second series), stronger effect = lower value 0.977 | S. cerevisiae deletion strains, locus YJL095W, strain BCK1, stronger effect = lower value 0.986 | S. cerevisiae deletion strains, locus YJL115W, strain asf1, stronger effect = lower value 0.985 | S. cerevisiae deletion strains, locus YJL129C, strain trk1, stronger effect = lower value 0.935 | S. cerevisiae deletion strains, locus YJL134W, strain LCB3, stronger effect = lower value 1.02 | S. cerevisiae deletion strains, locus YJL154C, strain vps35, stronger effect = lower value 0.972 | S. cerevisiae deletion strains, locus YJL164C, strain tpk1, stronger effect = lower value 0.979 | S. cerevisiae deletion strains, locus YJL166W, strain qcr8, stronger effect = lower value 0.972 | S. cerevisiae deletion strains, locus YJL168C, strain set2, stronger effect = lower value 1 | S. cerevisiae deletion strains, locus YJL187C, strain SWE1 (second series), stronger effect = lower value 0.998 | S. cerevisiae deletion strains, locus YJL187C, strain SWE1, stronger effect = lower value 0.968 | S. cerevisiae deletion strains, locus YKL009W, strain mrt4, stronger effect = lower value 1.01 | S. cerevisiae deletion strains, locus YKL068W, stronger effect = lower value 0.991 | S. cerevisiae deletion strains, locus YKL085W, strain MDH1 (second series), stronger effect = lower value 1 | S. cerevisiae deletion strains, locus YKL085W, strain MDH1, stronger effect = lower value 1 | S. cerevisiae deletion strains, locus YKL160W, strain elf1, stronger effect = lower value 0.994 | S. cerevisiae deletion strains, locus YKR001C, strain vps1, stronger effect = lower value 1 | S. cerevisiae deletion strains, locus YKR026C, strain gcn3, stronger effect = lower value 0.948 | S. cerevisiae deletion strains, locus YKR091W, strain srl3, stronger effect = lower value 0.972 | S. cerevisiae deletion strains, locus YLL001W, strain dnm1, stronger effect = lower value 0.986 | S. cerevisiae deletion strains, locus YLL026W, stronger effect = lower value 0.978 | S. cerevisiae deletion strains, locus YLL041C, strain sdh2, stronger effect = lower value 0.992 | S. cerevisiae deletion strains, locus YLR027C, strain aat2, stronger effect = lower value 0.965 | S. cerevisiae deletion strains, locus YLR039C, strain RIC1, stronger effect = lower value 1.12 | S. cerevisiae deletion strains, locus YLR058C, strain SHM2, stronger effect = lower value 1.01 | S. cerevisiae deletion strains, locus YLR102C, strain apc9, stronger effect = lower value 0.966 | S. cerevisiae deletion strains, locus YLR221C, strain rsa3, stronger effect = lower value 0.933 | S. cerevisiae deletion strains, locus YLR258W, strain gsy2, stronger effect = lower value 0.969 | S. cerevisiae deletion strains, locus YLR262C, strain YPT6 (second series), stronger effect = lower value 0.936 | S. cerevisiae deletion strains, locus YLR268W, strain sec22, stronger effect = lower value 1.01 | S. cerevisiae deletion strains, locus YLR320W, strain mms22, stronger effect = lower value 0.968 | S. cerevisiae deletion strains, locus YLR330W, strain CHS5, stronger effect = lower value 1.02 | S. cerevisiae deletion strains, locus YLR342W, strain FKS1 (second series), stronger effect = lower value 1.02 | S. cerevisiae deletion strains, locus YLR342W, strain FKS1, stronger effect = lower value 0.952 | S. cerevisiae deletion strains, locus YLR357W, strain rsc2, stronger effect = lower value 0.909 | S. cerevisiae deletion strains, locus YLR370C, strain arc18, stronger effect = lower value 0.968 | S. cerevisiae deletion strains, locus YLR371W, strain rom2, stronger effect = lower value 0.982 | S. cerevisiae deletion strains, locus YLR384C, strain iki3, stronger effect = lower value 0.984 | S. cerevisiae deletion strains, locus YLR418C, strain cdc73, stronger effect = lower value 0.986 | S. cerevisiae deletion strains, locus YML016C, strain PPZ1, stronger effect = lower value 1.02 | S. cerevisiae deletion strains, locus YML032C, strain rad52, stronger effect = lower value 0.97 | S. cerevisiae deletion strains, locus YML120C, strain ndi1, stronger effect = lower value 0.954 | S. cerevisiae deletion strains, locus YML124C, strain tub3, stronger effect = lower value 0.981 | S. cerevisiae deletion strains, locus YMR058W, strain fet3, stronger effect = lower value 0.94 | S. cerevisiae deletion strains, locus YMR078C, strain ctf18, stronger effect = lower value 0.971 | S. cerevisiae deletion strains, locus YMR125W, strain sto1, stronger effect = lower value 0.97 | S. cerevisiae deletion strains, locus YMR129W, stronger effect = lower value 0.965 | S. cerevisiae deletion strains, locus YMR205C, strain PFK2, stronger effect = lower value 0.946 | S. cerevisiae deletion strains, locus YMR223W, strain ubp8, stronger effect = lower value 0.978 | S. cerevisiae deletion strains, locus YMR231W, strain pep5, stronger effect = lower value 0.979 | S. cerevisiae deletion strains, locus YMR307W, strain GAS1, stronger effect = lower value 0.992 | S. cerevisiae deletion strains, locus YNL067W, strain RPL9B, stronger effect = lower value 0.998 | S. cerevisiae deletion strains, locus YNL071W, strain lat1, stronger effect = lower value 0.984 | S. cerevisiae deletion strains, locus YNL153C, strain GIM3, stronger effect = lower value 0.985 | S. cerevisiae deletion strains, locus YNL209W, strain ssb2, stronger effect = lower value 0.975 | S. cerevisiae deletion strains, locus YNL233W, strain BNI4, stronger effect = lower value 0.989 | S. cerevisiae deletion strains, locus YNL248C, strain rpa49, stronger effect = lower value 0.995 | S. cerevisiae deletion strains, locus YNL250W, strain rad50, stronger effect = lower value 0.981 | S. cerevisiae deletion strains, locus YNL271C, strain bni1, stronger effect = lower value 0.984 | S. cerevisiae deletion strains, locus YNL298W, strain CLA4, stronger effect = lower value 0.991 | S. cerevisiae deletion strains, locus YNL307C, strain MCK1, stronger effect = lower value 0.97 | S. cerevisiae deletion strains, locus YNL322C, strain KRE1 (second series), stronger effect = lower value 0.952 | S. cerevisiae deletion strains, locus YNR049C, strain mso1, stronger effect = lower value 0.972 | S. cerevisiae deletion strains, locus YNR052C, strain pop2, stronger effect = lower value 0.979 | S. cerevisiae deletion strains, locus YOL006C, strain TOP1, stronger effect = lower value 1.15 | S. cerevisiae deletion strains, locus YOL012C, strain htz1 1.45 | S. cerevisiae deletion strains, locus YOL147C, strain pex11, stronger effect = lower value 0.994 | S. cerevisiae deletion strains, locus YOR001W, strain rrp6, stronger effect = lower value 1 | S. cerevisiae deletion strains, locus YOR061W, strain CKA2, stronger effect = lower value 1.03 | S. cerevisiae deletion strains, locus YOR069W, strain VPS5, stronger effect = lower value 1.01 | S. cerevisiae deletion strains, locus YOR070C, strain gyp1, stronger effect = lower value 0.973 | S. cerevisiae deletion strains, locus YOR080W, strain dia2, stronger effect = lower value 0.97 | S. cerevisiae deletion strains, locus YOR083W, strain WHI5, stronger effect = lower value 0.992 | S. cerevisiae deletion strains, locus YOR106W, strain vam3, stronger effect = lower value 0.964 | S. cerevisiae deletion strains, locus YOR136W, strain idh2, stronger effect = lower value 0.985 | S. cerevisiae deletion strains, locus YOR144C, strain elg1, stronger effect = lower value 0.998 | S. cerevisiae deletion strains, locus YOR184W, strain ser1, stronger effect = lower value 1.05 | S. cerevisiae deletion strains, locus YOR265W, strain rbl2, stronger effect = lower value 0.979 | S. cerevisiae deletion strains, locus YOR270C, strain vph1, stronger effect = lower value 0.957 | S. cerevisiae deletion strains, locus YOR290C, strain snf2, stronger effect = lower value 0.9 | S. cerevisiae deletion strains, locus YOR316C, strain cot1, stronger effect = lower value 0.971 | S. cerevisiae deletion strains, locus YPL051W, strain arl3, stronger effect = lower value 0.993 | S. cerevisiae deletion strains, locus YPL055C, strain LGE1, stronger effect = lower value 1.05 | S. cerevisiae deletion strains, locus YPL078C, strain atp4, stronger effect = lower value 0.986 | S. cerevisiae deletion strains, locus YPL106C, strain sse1, stronger effect = lower value 0.889 | S. cerevisiae deletion strains, locus YPL240C, strain hsp82, stronger effect = lower value 0.995 | S. cerevisiae deletion strains, locus YPL241C, strain CIN2, stronger effect = lower value 1.02 | S. cerevisiae deletion strains, locus YPR119W, strain clb2, stronger effect = lower value 0.971 | S. cerevisiae deletion strains, locus YPR141C, strain kar3, stronger effect = lower value 1.01 | S. cerevisiae deletion strains, locus YPR163C, strain tif3, stronger effect = lower value 0.983 | S. cerevisiae deletion strains, locus YPR167C, strain met16, stronger effect = lower value 0.981 | S. cerevisiae deletion strains, strain wtn01, stronger effect = lower value 0.993 | S. cerevisiae strains, strain wild type, stronger effect = lower value 1.04
